Results published in PubChem BioAssay AID1159580 (chemical genetic matrix, 2015).
About 2,000 (36%) of roughly 5,500 compounds were called active. Not shown: some 18% with an inconclusive outcome. Rule as the data show it: active = normalized growth mostly below about 0.91 (no sharp cut-off); inconclusive = no clear call, values can overlap the other calls; inactive = mostly above about 0.92. This is one part of the list.

Assay: chemical genetic growth profiling, strain panel (AID 1159580);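 also: tested at 20 µM; growth read once vehicle control cultures reached saturation at 30 °C; 1 = growth at the plate median or of vehicle wells; lower values mean less growth of the strain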
Conditions: growth OD

Measured: normalized growth

O=C(NCO)c1cccnc1
inactive: S. cerevisiae deletion strains, locus YJR075W, strain HOC1, hits give low values 0.992 | S. cerevisiae deletion strains, locus YKL009W, strain mrt4, hits give low values 0.984 | S. cerevisiae deletion strains, locus YKL068W, hits give low values 0.974 | S. cerevisiae deletion strains, locus YKL085W, strain MDH1 (second series), hits give low values 1 | S. cerevisiae deletion strains, locus YKL085W, strain MDH1, hits give low values 1 | S. cerevisiae deletion strains, locus YKL160W, strain elf1, hits give low values 1.01 | S. cerevisiae deletion strains, locus YKL190W, strain CNB1, hits give low values 0.997 | S. cerevisiae deletion strains, locus YKR001C, strain vps1, hits give low values 0.99 | S. cerevisiae deletion strains, locus YKR026C, strain gcn3, hits give low values 1.01 | S. cerevisiae deletion strains, locus YKR091W, strain srl3, hits give low values 1 | S. cerevisiae deletion strains, locus YLL001W, strain dnm1, hits give low values 0.992 | S. cerevisiae deletion strains, locus YLL026W, hits give low values 1 | S. cerevisiae deletion strains, locus YLL041C, strain sdh2, hits give low values 1.01 | S. cerevisiae deletion strains, locus YLR027C, strain aat2, hits give low values 1.01 | S. cerevisiae deletion strains, locus YLR039C, strain RIC1, hits give low values 0.939 | S. cerevisiae deletion strains, locus YLR058C, strain SHM2, hits give low values 0.986 | S. cerevisiae deletion strains, locus YLR102C, strain apc9, hits give low values 0.985 | S. cerevisiae deletion strains, locus YLR113W, strain HOG1, hits give low values 0.997 | S. cerevisiae deletion strains, locus YLR221C, strain rsa3, hits give low values 1.01 | S. cerevisiae deletion strains, locus YLR258W, strain gsy2, hits give low values 1.01 | S. cerevisiae deletion strains, locus YLR262C, strain YPT6 (second series), hits give low values 0.995 | S. cerevisiae deletion strains, locus YLR262C, strain YPT6, hits give low values 0.954 | S. cerevisiae deletion strains, locus YLR268W, strain sec22, hits give low values 0.993 | S. cerevisiae deletion strains, locus YLR320W, strain mms22, hits give low values 1 | S. cerevisiae deletion strains, locus YLR330W, strain CHS5, hits give low values 0.981 | S. cerevisiae deletion strains, locus YLR342W, strain FKS1 (second series), hits give low values 1.01 | S. cerevisiae deletion strains, locus YLR342W, strain FKS1, hits give low values 1.01 | S. cerevisiae deletion strains, locus YLR357W, strain rsc2, hits give low values 0.974 | S. cerevisiae deletion strains, locus YLR370C, strain arc18, hits give low values 1.01 | S. cerevisiae deletion strains, locus YLR371W, strain rom2, hits give low values 0.971 | S. cerevisiae deletion strains, locus YLR384C, strain iki3, hits give low values 0.997 | S. cerevisiae deletion strains, locus YLR418C, strain cdc73, hits give low values 1.03 | S. cerevisiae deletion strains, locus YML016C, strain PPZ1, hits give low values 0.998 | S. cerevisiae deletion strains, locus YML032C, strain rad52, hits give low values 0.975 | S. cerevisiae deletion strains, locus YML120C, strain ndi1, hits give low values 1.01 | S. cerevisiae deletion strains, locus YML124C, strain tub3, hits give low values 1 | S. cerevisiae deletion strains, locus YMR058W, strain fet3, hits give low values 1 | S. cerevisiae deletion strains, locus YMR078C, strain ctf18, hits give low values 0.993 | S. cerevisiae deletion strains, locus YMR125W, strain sto1, hits give low values 0.997 | S. cerevisiae deletion strains, locus YMR129W, hits give low values 0.987 | S. cerevisiae deletion strains, locus YMR205C, strain PFK2, hits give low values 0.992 | S. cerevisiae deletion strains, locus YMR223W, strain ubp8, hits give low values 0.988 | S. cerevisiae deletion strains, locus YMR231W, strain pep5, hits give low values 1.01 | S. cerevisiae deletion strains, locus YMR263W, strain SAP30, hits give low values 0.999 | S. cerevisiae deletion strains, locus YMR307W, strain GAS1, hits give low values 1.08 | S. cerevisiae deletion strains, locus YNL067W, strain RPL9B, hits give low values 0.995 | S. cerevisiae deletion strains, locus YNL071W, strain lat1, hits give low values 1.02 | S. cerevisiae deletion strains, locus YNL128W, strain TEP1, hits give low values 0.999 | S. cerevisiae deletion strains, locus YNL153C, strain GIM3, hits give low values 1 | S. cerevisiae deletion strains, locus YNL183C, strain NPR1, hits give low values 0.92 | S. cerevisiae deletion strains, locus YNL209W, strain ssb2, hits give low values 0.999 | S. cerevisiae deletion strains, locus YNL233W, strain BNI4, hits give low values 1.01 | S. cerevisiae deletion strains, locus YNL248C, strain rpa49, hits give low values 1 | S. cerevisiae deletion strains, locus YNL250W, strain rad50, hits give low values 0.983 | S. cerevisiae deletion strains, locus YNL271C, strain bni1, hits give low values 0.978 | S. cerevisiae deletion strains, locus YNL298W, strain CLA4, hits give low values 0.996 | S. cerevisiae deletion strains, locus YNL307C, strain MCK1, hits give low values 0.993 | S. cerevisiae deletion strains, locus YNL322C, strain KRE1 (second series), hits give low values 1.01 | S. cerevisiae deletion strains, locus YNL322C, strain KRE1, hits give low values 0.986 | S. cerevisiae deletion strains, locus YNR049C, strain mso1, hits give low values 1.01 | S. cerevisiae deletion strains, locus YNR052C, strain pop2, hits give low values 0.984 | S. cerevisiae deletion strains, locus YOL006C, strain TOP1, hits give low values 0.997 | S. cerevisiae deletion strains, locus YOL012C, strain htz1 0.887 | S. cerevisiae deletion strains, locus YOL147C, strain pex11, hits give low values 0.988 | S. cerevisiae deletion strains, locus YOR001W, strain rrp6, hits give low values 0.999 | S. cerevisiae deletion strains, locus YOR061W, strain CKA2, hits give low values 0.991 | S. cerevisiae deletion strains, locus YOR069W, strain VPS5, hits give low values 0.989 | S. cerevisiae deletion strains, locus YOR070C, strain gyp1, hits give low values 1 | S. cerevisiae deletion strains, locus YOR080W, strain dia2, hits give low values 1 | S. cerevisiae deletion strains, locus YOR083W, strain WHI5, hits give low values 1 | S. cerevisiae deletion strains, locus YOR106W, strain vam3, hits give low values 1.02 | S. cerevisiae deletion strains, locus YOR136W, strain idh2, hits give low values 0.982 | S. cerevisiae deletion strains, locus YOR144C, strain elg1, hits give low values 0.978 | S. cerevisiae deletion strains, locus YOR184W, strain ser1, hits give low values 0.959 | S. cerevisiae deletion strains, locus YOR231W, strain MKK1, hits give low values 0.98 | S. cerevisiae deletion strains, locus YOR265W, strain rbl2, hits give low values 1.01 | S. cerevisiae deletion strains, locus YOR270C, strain vph1, hits give low values 1.02 | S. cerevisiae deletion strains, locus YOR290C, strain snf2, hits give low values 0.943 | S. cerevisiae deletion strains, locus YOR316C, strain cot1, hits give low values 0.997 | S. cerevisiae deletion strains, locus YPL051W, strain arl3, hits give low values 1 | S. cerevisiae deletion strains, locus YPL055C, strain LGE1, hits give low values 1.02 | S. cerevisiae deletion strains, locus YPL078C, strain atp4, hits give low values 1.01 | S. cerevisiae deletion strains, locus YPL106C, strain sse1, hits give low values 0.998 | S. cerevisiae deletion strains, locus YPL240C, strain hsp82, hits give low values 1.02 | S. cerevisiae deletion strains, locus YPL241C, strain CIN2, hits give low values 0.958 | S. cerevisiae deletion strains, locus YPL256C, strain CLN2, hits give low values 0.985 | S. cerevisiae deletion strains, locus YPR119W, strain clb2, hits give low values 0.986 | S. cerevisiae deletion strains, locus YPR141C, strain kar3, hits give low values 0.992 | S. cerevisiae deletion strains, locus YPR163C, strain tif3, hits give low values 0.989 | S. cerevisiae deletion strains, locus YPR167C, strain met16, hits give low values 1 | S. cerevisiae deletion strains, strain wtn01, hits give low values 0.996 | S. cerevisiae strains, strain wild type, hits give low values 0.986
